In the supplement of paper PMC13380429:

Test system: Vero E6 infected with SARS-CoV-2
Assay: inhibition of SARS-CoV-2 cytopathic effect; higher = more antiviral protection, active = above 15
Details: 48 h

Measured: inhibition of SARS-CoV-2 cytopathic effect

O=c1cc(-c2ccccc2)oc2cc(O)cc(O)c12 [chrysin]
inactive: 1 nM -1.5% | 8.33 nM 0.24% | 100 nM -1.23% | 833.33 nM -7.18% | 10000 nM -3.61%

N[C@@H]1CN(c2c(F)cc3c(=O)c(C(=O)O)cn([C@@H]4C[C@@H]4F)c3c2Cl)CC12CC2 [sitafloxacin]
inactive: 1 nM -0.69% | 8.33 nM -3.2% | 100 nM -0.99% | 833.33 nM -1.2% | 10000 nM 5.19%

Nc1ccc(S(=O)(=O)Nc2ccc(Cl)nn2)cc1 [sulfachlorpyridazine]
inactive: 1 nM 0.57% | 8.33 nM -0.21% | 100 nM 1.77% | 833.33 nM -1.32% | 10000 nM 0.69%

O=C(CCCN1CC=C(n2c(=O)[nH]c3ccccc32)CC1)c1ccc(F)cc1 [droperidol]
inactive: 1 nM -0.89% | 8.33 nM 3.34% | 100 nM 0.3% | 833.33 nM -0.44% | 10000 nM -2%

CN(C(=O)CN1C(=O)COc2cc(Cl)c(Cl)cc21)[C@@H](CN1CCCC1)c1ccc(-c2cccc(C(N)=O)c2)cc1
inactive: 1 nM -0.51% | 8.33 nM 1.04% | 100 nM 3.9% | 833.33 nM 1.88% | 10000 nM 5.93%

C[C@]12CC[C@H]3[C@@H](CC[C@@]45O[C@@H]4C(O)=C(C#N)C[C@]35C)[C@@H]1CC[C@@H]2O [trilostane]
inactive: 1 nM 1.21% | 8.33 nM -0.28% | 100 nM -1.2% | 833.33 nM 0.24% | 10000 nM 2.15%
